The text below walks through data of PubChem BioAssay (NCATS).

Molecules are shown by their SMILES. Inconclusive results are not listed. Calls of active or inactive are those of the source. Calls follow the shape of the dose curve; as a rule, active = well fitted inhibition curve with a large enough effect; inconclusive = small, poorly fitted or top-dose-only effect; inactive = flat fitted curve, though single readings scatter.

Chain of Ubiquitin carboxyl-terminal hydrolase 1 (Homo sapiens) (O94782 whole entry, looked up): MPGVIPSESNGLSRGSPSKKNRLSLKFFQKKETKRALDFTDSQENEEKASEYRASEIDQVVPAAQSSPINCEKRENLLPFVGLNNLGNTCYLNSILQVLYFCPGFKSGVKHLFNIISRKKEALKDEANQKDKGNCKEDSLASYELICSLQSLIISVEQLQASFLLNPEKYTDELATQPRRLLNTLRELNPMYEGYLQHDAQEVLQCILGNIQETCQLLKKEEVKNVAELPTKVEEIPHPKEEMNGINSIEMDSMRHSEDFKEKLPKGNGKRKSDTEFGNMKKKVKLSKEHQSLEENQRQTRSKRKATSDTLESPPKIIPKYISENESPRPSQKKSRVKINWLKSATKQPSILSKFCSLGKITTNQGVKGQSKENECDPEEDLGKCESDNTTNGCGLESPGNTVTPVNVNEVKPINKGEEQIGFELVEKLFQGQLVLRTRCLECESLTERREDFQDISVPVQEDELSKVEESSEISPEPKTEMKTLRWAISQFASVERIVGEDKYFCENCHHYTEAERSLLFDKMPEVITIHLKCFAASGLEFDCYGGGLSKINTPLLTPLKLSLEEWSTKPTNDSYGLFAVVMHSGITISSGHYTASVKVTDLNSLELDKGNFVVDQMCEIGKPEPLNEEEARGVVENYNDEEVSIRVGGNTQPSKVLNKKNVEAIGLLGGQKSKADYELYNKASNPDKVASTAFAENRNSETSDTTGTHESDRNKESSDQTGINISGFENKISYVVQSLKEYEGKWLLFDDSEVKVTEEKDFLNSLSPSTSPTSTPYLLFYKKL

System in the first assay: not listed separately
The experiment in a line: qHTS Assay for Lipid Storage Modulators (AID 1519). The settings on record: Drosophila S3 cells, BODIPY lipid droplet/cell ratio, laser cytometry; measured here: lipid channel max response; cells loaded with oleic acid. The method in brief: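 Cells seeded at 5,000 per well were treated with compounds over a concentration series and loaded with oleic acid (400 uM, as added). Lipid droplet fluorescence (488 nm excitation, 500-530 nm channel) was read by laser-scanning cytometry and normalized to 20 uM Triacsin C.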
On the technique in general: qHTS replaces the single test concentration by a dilution series.
For the molecule `C[C@H]1CC2[C@@H]3CCC4=CC(=O)C=C[C@]4(C)[C@@]3(F)[C@@H](O)C[C@]2(C)[C@@]1(O)C(=O)CO` (stereo partly specified), the max response turned out to be 0.965%.
In the case of `COC1=C(OC)C(=O)C(C/C=C(\C)CC/C=C(\C)CC/C=C(\C)CC/C=C(/C)CC/C=C(\C)CC/C=C(\C)CC/C=C(\C)CC/C=C(\C)CC/C=C(\C)CCC=C(C)C)=C(C)C1=O`, the max response came to 27.6%.
For `C=C1CCC2[C@](C)(CO)C(O)CC[C@]2(C)C1C/C=C1/C(=O)OCC1O` (stereo partly specified), the max response came out at 17.4%.

The target in a further assay is Ubiquitin carboxyl-terminal hydrolase 1 (Homo sapiens) (UniProt O94782). The experiment in a line: Inhibitors of USP1/UAF1: Pilot qHTS (AID 504865).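 Also: rhodamine fluorescence freed from ubiquitin-rhodamine substrate followed over time; top concentration of the series differs between compounds; % is scaled to controls: 0 for no effect and ±100 for the full control effect; nearly all actives have a fitted effect of over 35% in size.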 To be noted: purified USP1/UAF1, Ub-rhodamine cleavage fluorescence; series mostly up to 54.9 µM; activity change, negative = inhibition: at the top concentration. The method, boiled down:
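In 50mM HEPES pH 7.8 containing 0.5mM EDTA, 1mM TCEP, 0.1 mg/ml BSA and 0.01% Tween-20, 1nM USP1/UAF1 is exposed to compound for 15 min, then Ub-Rho (150nM final) is added and fluorescence is read over time.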
For `CC(/C=C1\SC(=S)N(CC(=O)O)C1=O)=C\c1ccccc1`, the “activity change, negative = inhibition” value was -10.9% [at 114 µM] (inactive).
On to `COC1=C(OC)C(=O)C(C/C=C(\C)CC/C=C(\C)CC/C=C(\C)CC/C=C(/C)CC/C=C(\C)CC/C=C(\C)CC/C=C(\C)CC/C=C(\C)CC/C=C(\C)CCC=C(C)C)=C(C)C1=O`, for which the “activity change, negative = inhibition” value was -7.84% [at 114 µM] (inactive).
Take `C=C1CCC2[C@](C)(CO)C(O)CC[C@]2(C)C1C/C=C1/C(=O)OCC1O` (stereo partly specified): the “activity change, negative = inhibition” value is -0.813% [at 114 µM] (inactive).
